Values joined by “and” are separate entries in the source; they are usually repeats but may differ in a detail not shown here. Equal entries are not always repeated. Some structures have more than one record in an assay (separate samples or runs), and their calls can disagree. Active and inactive are the calls of the source. Unless noted, the call rests on the fitted dose curve; in most records, active means well fitted curve in the direction sought with a large enough effect in the repeat runs; inconclusive means weak or mixed curves; inactive means no such curve, though single readings can be large; an effect the other way counts as inactive or inconclusive.
How the values were obtained:
[1] = qHTS assay to identify small molecule antagonists of the thyroid receptor (TR) signaling pathway - cell viability counter screen (AID 743064); further: nearly all actives have a fitted effect of over 50% in size; further: potency means the concentration at half of the fitted maximal effect
Summary of the method: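 Fluorescence from CellTiter-Fluor, added after 23.5 h exposure at 37 °C, reported viability of GH3.TRE-Luc cells co-treated with compound and 1 nM T3. Measured in the same wells as the luciferase TR readout.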

[2] = qHTS assay to identify small molecule antagonists of the estrogen receptor alpha (ER-alpha) signaling pathway - cell viability counter screen (AID 743074; calls by dose curve;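 further: HEK293 cells carrying ER-alpha-UAS-bla reporter stimulated with 17beta-estradiol; nearly all actives have a fitted effect of over 45% in size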; further: potency means the concentration at half of the fitted maximal effect)
[3] = qHTS assay to identify small molecule antagonists of the estrogen receptor alpha (ER-alpha) signaling pathway using the BG1 cell line - cell viability counter screen (AID 743081);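 further: compound given together with 17beta-estradiol as the ER stimulus; nearly all actives have a fitted effect of over 45% in size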; further: potency means the concentration at half of the fitted maximal effect
Aromatase (Homo sapiens) = Aromatase (Homo sapiens) (UniProt P11511); assay: qHTS assay to identify aromatase inhibitors (AID 743083); further: nearly all actives have a fitted effect of over 55% in size; further: potency means the concentration at half of the fitted maximal effect
[4] = qHTS assay to identify aromatase inhibitors - cell viability counter screen (AID 743084);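 further: cells stimulated with testosterone during compound exposure; nearly all actives have a fitted effect of over 55% in size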; further: potency means the concentration at half of the fitted maximal effect
[5] = target: Aryl hydrocarbon receptor (Homo sapiens) (UniProt P35869); assay: qHTS assay to identify small molecule that activate the aryl hydrocarbon receptor (AhR) signaling pathway (AID 743085); further: nearly all actives have a fitted effect of over 15% in size; further: potency means the concentration at half of the fitted maximal effect;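 on activation: HG2L7.5c1 human HepG2 liver cells with stably integrated DRE-driven firefly reporter; series mostly up to about 70 µM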
Summary of the method: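 Cell line HG2L7.5c1 (human hepatoma, 20× DRE-luc). Plated, 5 h 37C, compound/DMSO added, 24 h 37C. CellTiter-Fluor 30 min 37C → fluorescence; then ONE-Glo 30 min RT → luminescence.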

[6] = qHTS assay to identify small molecule that activate the aryl hydrocarbon receptor (AhR) signaling pathway - cell viability counter screen (AID 743086); further: nearly all actives have a fitted effect of over 45% in size; further: potency means the concentration at half of the fitted maximal effect
Summary of the method: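 HepG2-AhR-luc (HG2L7.5c1) cells, 4000/well, treated 24 h at 37 C with compound; viability measured as CellTiter-Fluor fluorescence after 30 min in the same wells as the luciferase read.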

[7] = target: Peroxisome proliferator-activated receptor gamma (Homo sapiens) (UniProt P37231); assay: qHTS assay to identify small molecule agonists of the peroxisome proliferator-activated receptor gamma (PPARg) signaling pathway (AID 743094; active means well fitted activation curve with a large enough effect in the signal ratio in the repeat runs, not every such curve was filed as active; inconclusive means weak or mixed curves, or effect the other way; inactive means no such curve, though single readings can be large or run the other way; the % refers to the signal ratio; further: potency means the concentration at half of the fitted maximal effect)
Summary of the method: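 Stably transfected HEK293H cells (GeneBLAzer PPARg UAS-bla) were incubated with test substances for 17 h at 37C after a 5 h pre-incubation; beta-lactamase activity was then detected by FRET substrate fluorescence.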

[8] = target: Estrogen receptor (Homo sapiens) (UniProt P03372); assay: qHTS assay to identify small molecule agonists of the estrogen receptor alpha (ER-alpha) signaling pathway (AID 743075; calls by dose curve;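 further: HEK293 GripTite cells with ER-alpha and UAS-driven beta-lactamase reporter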; further: potency means the concentration at half of the fitted maximal effect)
[9] = qHTS assay to identify small molecule antagonists of the estrogen receptor alpha (ER-alpha) signaling pathway using the BG1 cell line (AID 743080; calls by dose curve;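 further: BG1 cells stimulated with 17beta-estradiol alongside compound; nearly all actives have a fitted effect of over 25% in size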; further: potency means the concentration at half of the fitted maximal effect)
Summary of the method: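 Quantitative HTS on the Tox21 10K library: BG1 cells with endogenous ER-alpha and ERE-luciferase reporter, 17beta-estradiol stimulation, 21.5 h compound exposure, luminescence endpoint with parallel fluorescence cytotoxicity counter-read.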

[10] = qHTS assay to identify small molecule antagonists of the thyroid receptor (TR) signaling pathway (AID 743065); further: nearly all actives have a fitted effect of over 55% in size; further: potency means the concentration at half of the fitted maximal effect
Summary of the method: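 GH3.TRE-Luc rat pituitary cells (two TREs driving luciferase) were dosed with compound, then stimulated with 1 nM T3 (final) for 23.5 h at 37 C. ONE-Glo luminescence was the read-out, with CellTiter-Fluor fluorescence as the cytotoxicity counter-screen.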

[11] = system: thyroid hormone receptor (rat, GH3 cells); assay: qHTS assay to identify small molecule agonists of the thyroid receptor (TR) signaling pathway (AID 743066; calls by dose curve)
[12] = target: Estrogen receptor (Homo sapiens) (UniProt P03372); assay: qHTS assay to identify small molecule agonists of the estrogen receptor alpha (ER-alpha) signaling pathway using the BG1 cell line (AID 743079); further: nearly all actives have a fitted effect of over 20% in size; further: potency means the concentration at half of the fitted maximal effect
[13] = qHTS assay for small molecule agonists of the antioxidant response element (ARE) signaling pathway (AID 743202; active means well fitted activation curve with a large enough effect in the signal ratio in the repeat runs, not every such curve was filed as active; inconclusive means weak or mixed curves, or effect the other way; inactive means no such curve, though single readings can be large or run the other way; the % refers to the signal ratio; further: potency means the concentration at half of the fitted maximal effect)
Summary of the method: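 Agonist mode reporter screen: HepG2 cells with ARE-controlled beta-lactamase are incubated with test compounds for 16 h at 37 C, and beta-lactamase activity is measured as fluorescence of cleaved B/G FRET substrate.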

[14] = qHTS assay for small molecule activators of the heat shock response signaling pathway - cell viability counter screen (AID 743209); further: nearly all actives have a fitted effect of over 50% in size; further: potency means the concentration at half of the fitted maximal effect
Summary of the method: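 Quantitative HTS format, Tox21 10K library. HeLa cells carrying an HSE-driven beta-lactamase reporter were treated 5 h at 37 C, then assessed for viability by CellTiter-Glo luminescence.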

[15] = target: Estrogen receptor (Homo sapiens) (UniProt P03372); assay: qHTS assay to identify small molecule antagonists of the estrogen receptor alpha (ER-alpha) signaling pathway (AID 743069; active means well fitted curve in the direction sought with a large enough effect in the signal ratio in the repeat runs, not every such curve was filed as active; inconclusive means weak or mixed curves, or effect the other way; inactive means no such curve, though single readings can be large or run the other way; the % refers to the signal ratio; further: potency means the concentration at half of the fitted maximal effect)
Summary of the method: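 Reporter cells (ER-alpha-bla, HEK293 background) are conditioned overnight in stripped-serum medium (2% charcoal-stripped FBS). Compound and 17beta-estradiol exposure runs 18 hr at 37C, 5% CO2.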

[16] = qHTS assay to identify small molecule agonists of the peroxisome proliferator-activated receptor delta (PPARd) signaling pathway - cell viability counter screen (AID 743211); further: potency means the concentration at half of the fitted maximal effect; nearly all actives have a fitted effect of over 55% in size
Summary of the method: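 HEK293H PPARd-bla, 3000 cells/well; 5 h preincubation 37C/5% CO2; cpd in DMSO, 17 h 37C; B/G FRET substrate 2 h RT; CellTiter-Glo 30 min RT, luminescence.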

[17] = qHTS assay to identify small molecule antagonists of the peroxisome proliferator-activated receptor gamma (PPARg) signaling pathway - cell viability counter screen (AID 743194); further: nearly all actives have a fitted effect of over 55% in size; further: potency means the concentration at half of the fitted maximal effect
Summary of the method: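 Cytotoxicity counter screen in PPARg-bla HEK293H cells, same wells as reporter assay. Compounds plus 50 nM rosiglitazone (final) for 17 h at 37 C, then viability read by CellTiter-Glo luminescence.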

Measured: Potency

Estrogen receptor (Homo sapiens), sequence (P03372 whole entry, looked up): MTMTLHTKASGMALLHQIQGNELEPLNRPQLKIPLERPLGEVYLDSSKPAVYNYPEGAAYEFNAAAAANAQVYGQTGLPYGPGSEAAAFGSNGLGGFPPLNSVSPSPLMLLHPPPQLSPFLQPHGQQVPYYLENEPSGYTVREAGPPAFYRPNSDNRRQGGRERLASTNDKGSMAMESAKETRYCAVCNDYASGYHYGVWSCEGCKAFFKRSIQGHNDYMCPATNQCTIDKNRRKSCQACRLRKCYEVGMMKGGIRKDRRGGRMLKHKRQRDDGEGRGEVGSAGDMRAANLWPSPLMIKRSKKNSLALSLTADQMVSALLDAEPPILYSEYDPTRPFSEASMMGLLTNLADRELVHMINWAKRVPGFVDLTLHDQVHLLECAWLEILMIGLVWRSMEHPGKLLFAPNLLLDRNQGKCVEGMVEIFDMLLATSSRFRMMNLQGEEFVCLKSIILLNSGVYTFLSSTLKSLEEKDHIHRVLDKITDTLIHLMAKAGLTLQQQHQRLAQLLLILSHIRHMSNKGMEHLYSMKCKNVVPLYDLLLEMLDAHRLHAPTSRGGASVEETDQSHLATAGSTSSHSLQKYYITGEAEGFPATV
Peroxisome proliferator-activated receptor gamma (Homo sapiens), sequence (P37231 whole entry, looked up): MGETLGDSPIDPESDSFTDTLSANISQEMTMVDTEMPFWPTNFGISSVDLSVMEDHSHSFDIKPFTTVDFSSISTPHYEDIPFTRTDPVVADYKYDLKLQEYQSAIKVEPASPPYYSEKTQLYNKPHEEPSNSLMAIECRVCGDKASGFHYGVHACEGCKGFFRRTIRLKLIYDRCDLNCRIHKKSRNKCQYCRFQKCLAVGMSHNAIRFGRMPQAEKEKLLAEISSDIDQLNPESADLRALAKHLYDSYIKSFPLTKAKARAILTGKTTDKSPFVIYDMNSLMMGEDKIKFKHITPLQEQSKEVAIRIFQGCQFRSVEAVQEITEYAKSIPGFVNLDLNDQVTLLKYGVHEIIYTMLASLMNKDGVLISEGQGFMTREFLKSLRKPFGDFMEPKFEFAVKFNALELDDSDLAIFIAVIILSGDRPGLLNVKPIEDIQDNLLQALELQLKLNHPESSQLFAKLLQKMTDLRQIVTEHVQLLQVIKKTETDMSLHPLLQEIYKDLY
Aromatase (Homo sapiens), sequence (P11511 whole entry, looked up): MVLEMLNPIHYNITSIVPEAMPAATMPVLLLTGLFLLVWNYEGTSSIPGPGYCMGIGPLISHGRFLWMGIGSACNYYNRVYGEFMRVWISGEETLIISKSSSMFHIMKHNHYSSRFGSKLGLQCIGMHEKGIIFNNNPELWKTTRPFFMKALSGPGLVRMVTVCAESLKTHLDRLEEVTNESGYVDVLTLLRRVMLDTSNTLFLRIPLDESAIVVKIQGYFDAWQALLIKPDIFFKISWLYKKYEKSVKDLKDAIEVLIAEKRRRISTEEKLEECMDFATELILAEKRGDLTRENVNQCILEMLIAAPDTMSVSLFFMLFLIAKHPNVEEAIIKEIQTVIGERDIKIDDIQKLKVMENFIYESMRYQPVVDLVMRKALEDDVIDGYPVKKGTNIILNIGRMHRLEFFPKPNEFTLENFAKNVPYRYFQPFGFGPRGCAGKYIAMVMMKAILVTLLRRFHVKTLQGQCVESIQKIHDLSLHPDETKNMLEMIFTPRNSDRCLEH
Aryl hydrocarbon receptor (Homo sapiens), sequence (P35869 whole entry, looked up): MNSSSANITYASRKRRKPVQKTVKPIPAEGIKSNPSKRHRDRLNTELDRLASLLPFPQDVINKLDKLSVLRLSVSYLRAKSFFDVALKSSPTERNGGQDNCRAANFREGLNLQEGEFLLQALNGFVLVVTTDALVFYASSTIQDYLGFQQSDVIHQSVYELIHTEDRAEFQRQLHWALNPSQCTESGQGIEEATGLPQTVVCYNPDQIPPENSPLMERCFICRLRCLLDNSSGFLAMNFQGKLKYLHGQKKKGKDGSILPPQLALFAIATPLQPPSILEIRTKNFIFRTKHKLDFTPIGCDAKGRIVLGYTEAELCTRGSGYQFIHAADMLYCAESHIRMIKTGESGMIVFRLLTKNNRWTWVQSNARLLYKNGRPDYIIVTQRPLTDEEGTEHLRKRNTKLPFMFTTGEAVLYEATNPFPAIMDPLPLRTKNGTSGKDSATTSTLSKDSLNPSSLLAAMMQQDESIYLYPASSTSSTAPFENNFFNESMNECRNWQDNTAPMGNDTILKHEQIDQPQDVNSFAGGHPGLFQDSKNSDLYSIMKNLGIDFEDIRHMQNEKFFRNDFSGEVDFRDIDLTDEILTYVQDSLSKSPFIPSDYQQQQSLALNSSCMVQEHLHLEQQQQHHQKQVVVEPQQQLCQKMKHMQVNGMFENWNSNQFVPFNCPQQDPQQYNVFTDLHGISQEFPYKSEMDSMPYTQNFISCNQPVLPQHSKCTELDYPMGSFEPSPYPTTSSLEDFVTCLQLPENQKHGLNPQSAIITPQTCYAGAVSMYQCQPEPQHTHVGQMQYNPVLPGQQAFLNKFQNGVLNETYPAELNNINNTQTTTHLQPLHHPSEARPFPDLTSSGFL

Cc1ncc(C[n+]2csc(CCOP(=O)(O)O)c2C)c(N)n1
inactive: [1] | [2] | [3] | Aromatase (Homo sapiens) | [4] | [5] | [6] | [7]

CO[C@H]1C[C@@H]2CC[C@@H](C)[C@@](O)(O2)C(=O)C(=O)N2CCCC[C@H]2C(=O)O[C@H]([C@H](C)C[C@@H]2CC[C@@H](O)[C@H](OC)C2)CC(=O)[C@H](C)C=C(C)[C@@H](O)[C@@H](OC)C(=O)[C@H](C)C[C@H](C)/C=C/C=CC=C1C
inactive: [8] | [5]
active: [1] 15 µM and 9.44 µM | [2] 23.9 µM | [9] 3.8 nM and 7.5 nM | [3] 23.7 µM and 3.76 µM | Aromatase (Homo sapiens) 2.11 µM | [4] 23.7 µM and 26.6 µM | [6] 13.3 µM and 26.6 µM

CC(C)OC(=O)Nc1ccc2nc(-c3cscn3)[nH]c2c1
active: [10] 3.76 µM | [12] 2.11 µM | [5] 6.68 µM
inactive: [11] | [2] | [8] | Aromatase (Homo sapiens) | [4] | [6] | [7]

Cc1cc(N)c2ccccc2[n+]1CCCCCCCCCC[n+]1c(C)cc(N)c2ccccc21
active: [10] 11.4 µM | [2] 8.11 µM
inactive: [11] | [8] | [5] | [6] | [7]

S=C1NC=NC2N=CNC12 (configuration not stated)
inactive: [1] | [11] | [3] | Aromatase (Homo sapiens) | [4] | [6] | [14]
active: [2] 11 µM | [5] 30.6 µM | [13] 4.86 µM

c1ccc2occc2c1
inactive: [10] | [11] | [15] | [8] | [12] | [9] | [3] | [7] | [14]
active: Aromatase (Homo sapiens) 68.6 µM | [4] 68.6 µM

CCOc1ccc(S(=O)(=O)O)c2cccnc12
active: [8] 23.9 µM [inconclusive] | [12] 6.68 µM
not listed: [1] | [7] | [13] | [14] | [16] | [17]
inactive: all other assays above

CC[C@@]1([C@@H]2O[C@@H]([C@H]3O[C@@](O)(CO)[C@H](C)C[C@@H]3C)C[C@@H]2C)CC[C@H]([C@]2(C)CC[C@]3(C[C@H](O)[C@@H](C)[C@@H]([C@@H](C)[C@@H](OC)[C@H](C)C(=O)O)O3)O2)O1 (stereo in doubt)
active: [1] 596 nM and 376 nM
inactive: [8] | [12] | Aromatase (Homo sapiens) | [4] | [5] | [6]
18.8 µM (active) and inactive: [3]

C=CCc1cc(S(=O)(=O)c2ccc(O)c(CC=C)c2)ccc1O
active: [1] 61.1 µM | [15] 34.7 µM [inconclusive] | [9] 61.1 µM | Aromatase (Homo sapiens) 54.5 µM | [16] 43.6 µM
inactive: [2] | [8] | [3] | [4] | [7] | [14]

O=C1CCC(c2ccccc2)(C2CCN(Cc3ccccc3)CC2)C(=O)N1 (configuration not stated)
not listed: [1] | [9] | [13] | [14] | [16] | [17]
inactive: all other assays above

CC(C)(Oc1ccc(C2CCCc3ccccc32)cc1)C(=O)O (configuration not stated)
active: [12] 18.8 µM | [7] 2.39 µM
not listed: [1] | [9] | [13] | [14] | [16] | [17]
inactive: all other assays above

COc1cc([C@@H]2c3cc4c(cc3[C@@H](O[C@@H]3O[C@@H]5CO[C@@H](C)O[C@H]5[C@H](O)[C@H]3O)[C@H]3COC(=O)[C@H]23)OCO4)cc(OC)c1O
inactive: [11] | [2] | [3] | Aromatase (Homo sapiens) | [4] | [5] | [6] | [17]
active: [1] 4.28 µM

O=C1c2ccccc2-c2n[nH]c3cccc1c23
inactive: [11] | [2] | [12] | Aromatase (Homo sapiens)
active: [10] 11.9 µM | [5] 29.8 µM

CCCC(=O)c1cc(O)c(O)cc1O
inactive: [11] | [15] | [8] | [12] | [9]
active: [10] 61.1 µM | [3] 61.1 µM

CCCCCN=C(N)N/N=C/c1c[nH]c2ccc(OC)cc12
inactive: [1] | [11] | [2] | [3] | Aromatase (Homo sapiens) | [4] | [6] | [7]
active: [17] 13.3 µM | [14] 29.8 µM | [16] 8.41 µM

CC(=O)Nc1ccc(OC(C)=O)cc1
inactive: [1] | [11] | [2] | [3] | [6]

O=C(O)c1cc(O)c2c(c1)[C@H]([C@H]1c3cc(C(=O)O)cc(O)c3C(=O)c3c(O[C@@H]4O[C@H](CO)[C@@H](O)[C@H](O)[C@H]4O)cccc31)c1cccc(O[C@@H]3O[C@H](CO)[C@@H](O)[C@H](O)[C@H]3O)c1C2=O
inactive: [10] | [11] | [2] | [3] | Aromatase (Homo sapiens) | [4] | [5] | [6] | [7]

Reference: PubChem BioAssay (Tox21)
